Screens deposited in PubChem BioAssay by National Center for Advancing Translational Sciences (NCATS).
An excerpt weighted towards active compounds, which were near 9.2% of everything screened.
ELG1 DNA repair – inhibitors of ELG1-dependent DNA repair in HEK293T cells. Potency, µM (top dose mostly 46.1 µM), for the others: top-dose activity change, negative = inhibition, usual class: inhibitors. AID 504467. 2.3% of 330,000 active. HEK293T ELG1-luciferase reporter, luminescence, 16 h; DNA damage induced by 5-fluorouridine; further: on the % scale 0 is the no-effect control and ±100 the full control effect; nearly all actives have a fitted effect of over 55% in size
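Luminescence from the luciferase reporter, measured 30 min after ONE-Glo reagent at room temperature, was the read-out. Beforehand, 2,000 cells per well were exposed for 16 hr at 37 °C to 5-fluorouridine together with compound or vehicle.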
ELG1 genotoxic – induces genotoxicity in HEK293T cells with luciferase-tagged ELG1. HEK293T ELG1-luciferase reporter, luminescence, 16 h. Potency, µM (titrated, usually from 46 µM), without a hit: top-dose activity change, positive = activation, usual class: activators. 1.3% of 330,000 active. AID 504466; further: % of control where 0% means no effect; nearly all actives have a fitted effect of over 60% in size
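HEK293T cells expressing luciferase-tagged ELG1 were treated with compound or DMSO for 16 hr at 37°C. Luciferase activity was then read after 30 min with ONE-Glo at room temperature; rising signal flags genetic stress.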
FLuc modulator – inhibits or activates purified firefly luciferase, miR-21 counter-screen | AID 588342 | purified FLuc, Km substrates, luminescence inhibition | 6.9% of 360,000 active | Potency, µM (top dose mostly 57.5 µM), without a hit: top-dose activity change, negative = inhibition, usual class: inhibitors;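 further: plate controls were vehicle for no effect and reference inhibitor for full effect; nearly all actives have a fitted effect of over 55% in size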
Target sequence (P08659 whole entry, looked up): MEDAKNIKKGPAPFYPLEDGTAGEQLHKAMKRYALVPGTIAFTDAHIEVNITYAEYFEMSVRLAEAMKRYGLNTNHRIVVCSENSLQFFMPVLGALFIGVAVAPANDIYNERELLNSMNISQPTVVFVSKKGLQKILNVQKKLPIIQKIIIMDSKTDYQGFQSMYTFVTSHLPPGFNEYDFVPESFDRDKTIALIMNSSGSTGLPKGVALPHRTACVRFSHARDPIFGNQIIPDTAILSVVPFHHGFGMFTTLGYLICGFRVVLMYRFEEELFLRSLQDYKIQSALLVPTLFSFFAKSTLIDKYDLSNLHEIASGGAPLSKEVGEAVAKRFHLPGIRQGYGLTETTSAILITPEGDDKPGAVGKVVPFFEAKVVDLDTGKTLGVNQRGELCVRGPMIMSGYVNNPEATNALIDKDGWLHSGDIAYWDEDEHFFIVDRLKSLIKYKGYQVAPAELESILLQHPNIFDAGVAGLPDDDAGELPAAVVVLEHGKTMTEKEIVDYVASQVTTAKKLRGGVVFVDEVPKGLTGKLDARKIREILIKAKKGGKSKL
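Biochemical qHTS of compounds, final roughly 60 µM downward over six points, against 10 nM purified firefly luciferase using Km concentrations of substrates (10 uM D-luciferin, 10 uM ATP) in Tris acetate pH 7.5 buffer; luminescence output.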
NPC1 promoter act – activates the NPC1 promoter | Potency, µM (top dose mostly 9.22 µM), for inactives: at the top dose activation, usual class: activators | 2.4% of 320,000 active | Huh7 NPC1 promoter luciferase reporter, 24 h; further: % of control where 0% means no effect; nearly all actives have a fitted effect of over 60% in size
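Readout is luciferase luminescence, reflecting NPC1 promoter activation in stably transfected Huh7 cells after 24 h compound exposure at 37 °C in reduced-serum medium with 10% FBS.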
Rab9 prom act – Rab9 promoter activation | Huh7 Rab9 promoter-luciferase reporter, luminescence, 24 h | AID 485297 | Potency, µM (titrated, usually from 9.22 µM), inactives show at the top dose activation, negative = inhibition, hits mostly activators | 2.8% of 320,000 active; further: % of control where 0% means no effect; nearly all actives have a fitted effect of over 60% in size
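Stable Rab9-luc Huh7, 1500 cells/well, 2 h settle; cmpd in DMSO, 24 h, 37 °C/5% CO2; luciferase reagent 10 min RT; luminescence.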
SMN2 splice enh – enhancers of SMN2 splice variant expression. 2.8% of 210,000 active. HEK293 SMN2-luciferase splicing reporter, luminescence, 30-36 h. Potency, µM (series often up to 46.1 µM), for the others: at the top dose activity change, positive = activation, hits mostly activators; further: % of control where 0% means no effect; nearly all actives have a fitted effect of over 55% in size
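qHTS luciferase splicing reporter: luminescence rises when SMN2 exon 7 is included in transfected HEK293 cells. Compound exposure lasted 30-36 h at 37C, with 4.5 mM final sodium butyrate as control, followed by a ONE-Glo read.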
The depositor's hits bear a star; ? = inconclusive; . = no result given; [ ] = dose if it differs, or a comment. The call rests on the fitted dose curve; in most records, active means well fitted curve in the direction sought with a large enough effect; inconclusive means small, poorly fitted or top-dose-only effect, or another doubt; inactive means no such curve, though single readings can be large; an effect the other way counts as inactive or inconclusive. Potency means the concentration at half of the fitted maximal effect.

SMILES	ELG1 DNA repair	ELG1 genotoxic	FLuc modulator	NPC1 promoter act	Rab9 prom act	SMN2 splice enh
COc1cc(OC)c(OC)cc1/C=N/Nc1nc2ccccc2[nH]1	?	1.3%	-14.2%	1.1%	8.8%	.
COc1cc(/C=C/c2nc(C#N)c(N3CCC(C)CC3)o2)cc(OC)c1OC	.	.	?	.	.	10.9%
Cc1noc(-c2ccc(-c3noc(-c4ccc(C(F)(F)F)cc4)n3)cc2)n1	.	.	-3.9%	.	.	.
COc1ccc(OC)c(S(=O)(=O)N2CCC(NC(=O)c3ccccc3)CC2)c1	?	-10.6%	-0.5%	-3.4%	-3.5%[1.84 µM]	.
CCc1ccc(CNC(=O)c2ccc3c(c2)nc2n3CCCCC2)cc1	.	.	13.5µM*	.	.	.
CC(C)n1c(/N=C/c2c[nH]c3ccccc23)nc2ccccc21	0.1%	1.6%	2.69µM*	-3.1%	-1.5%	-10.4%
Cc1ccc(OCC(=O)Nc2ccc(F)cc2)c([N+](=O)[O-])n1	?	?	12µM*	?	3.55µM*	12.6µM*
CC(=O)C(Sc1nnnn1-c1ccc(O)cc1)c1ccccc1 (stereo unspecified)	2.9%	-0.1%	0.4%	-3.7%	0.1%	.
CCOC(=O)c1cnc(SCc2cccc(C)c2)nc1N	?	16.4µM*	?	28.5%	29.7%	?
CC(C)(C)OC(=O)NC1CNNC1=O (stereo unspecified)	18.6%	3.9%	2.7%	-2.6%	2.5%	.
Cc1cc(C)cc(CC2CC(=O)N(c3nc(C)cc(C)n3)C2=O)c1 (stereo unspecified)	?	14.8%	21.3µM*	29.4%	?	-1.4%
O=C(Nc1cc(C(F)(F)F)ccc1Cl)c1cc(-c2ccc3c(c2)OCCO3)on1	.	.	1.69µM*	.	.	.
CC1Cc2cc(S(=O)(=O)N3CCC(C(=O)N(C)Cc4ccccc4)CC3)ccc2N1C(=O)C1CC1 (stereo unspecified)	20.6µM*	-0.8%[9.26 µM]	-0.1%	-2.3%	3.4%	.
Cc1nc2ccc(C(=O)N/N=C/c3ccccc3O)cc2[nH]1	?	?	12µM*	?	?	.
O=C(c1ccc(=O)[nH]n1)N1CCN(S(=O)(=O)c2ccc3ccccc3c2)CC1	16.4µM*	-7.4%	-11.1%	-8.6%	5.7%	-16.9%
COc1cc2c(cc1NC(=O)CSc1nnc(Cc3cccs3)n1Cc1ccco1)oc1ccccc12	23.1µM*	-8.0%	-18.2%	1.6%	-0.4%	10.4%
O=C(Nc1cccnc1Cl)C1CCCN(c2ncnc3c2nc2n3CCCCC2)C1 (stereo unspecified)	14.6µM*	-4.6%	-0.9%	-6.0%	-3.5%	.
Cc1cc(N/N=C/c2ccco2)c2ccccc2n1	12.7%	0.3%	-15.8%	3.8%	-2.7%	1.7%
O=[N+]([O-])c1nn(-c2ccc3c(c2)OCCO3)n(O)c1=NCc1ccc(F)cc1	?	?	4.26µM*	?	3.55µM*	3.98µM*
Cc1cc(C)c(NC(=O)COc2cccnc2[N+](=O)[O-])c(C)c1	4.8%	-0.3%	-1.5%	-1.7%	1.7%	.
CCOC(=O)c1cnc(SCC(=O)c2ccc(C)cc2)nc1N	?	6.4%	0.7%	-3.6%	10.6%	14.2%
COc1cc(OC)cc(C(=O)Nc2ccc(-c3nc4cc(C(C)C)ccc4o3)cc2)c1	.	.	10.7µM*	.	.	-28.7%
COc1ccc(-c2nnc(-c3cccs3)o2)cc1OC	?	14.1µM*	8.49µM*	2.82µM*	3.16µM*	154.1%
CCOC(=O)C1=C(C)NC(C)=C(C(=O)OCC)C1/C=C/c1ccccc1	?	?	4.9%	0.1%	-4.9%	11.9%
Cc1ccc(C=NNC(=O)c2cc(-c3cccnc3)nc3ccccc23)o1	3.2%	-1.2%	.	.	.	.
CCOc1ccccc1NC(=O)CCC(=O)Nc1ccccc1OCC	?	8.4%	5.6%	9.0%	-1.2%	5.4%
CCOc1ccc(-c2cc(C(=O)O)c3ccccc3n2)cc1	?	3.26µM*	0.675µM*	?	1.58µM*	11.2µM*
CN(C)/C=N/c1ncc(C(=O)c2ccc(Cl)cc2)s1	?	16.4µM*	?	28.0%	6.0%	10.1%
CCOc1ccc(-c2cc(C(=O)N3CCN(c4cc(Cl)ccc4C)CC3)c3ccccc3n2)cc1	.	.	9.53µM*	.	.	.
O=C(Cc1ccccc1)n1nc(-c2ccco2)nc1SCc1ccccc1	?	?	16.9µM*	23.5%	15.4%	11.0%
